# The full list was thinned out, with hits kept by preference.
# DT40 TDP1 CPT: growth inhibition of DT40 Tdp1-/-;hTDP1 cells with camptothecin (screen for TDP1 inhibitors). chicken DT40 Tdp1-/-;hTDP1 cells + 20 nM CPT, ATP luminescence, 48 h. Potency, µM (titrated, usually from 46.2 µM), inactives show top-dose activity change, negative = growth inhibition, most hits filed as inhibitors. 12% of 420,000 active; note: potency is the fitted concentration of half-maximal effect; nearly all actives have a fitted effect of over 55% in size
#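 Chicken DT40 Tdp1-/- cells stably complemented with human TDP1 were seeded at 400 cells/well in medium containing 20 nM camptothecin, exposed to pin-transferred compounds, and grown at 37 °C for at least 48 hr. Viability was read as ATP luminescence.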
# TDP1 cell noCPT: qHTS for Inhibitors of human tyrosyl-DNA phosphodiesterase 1 (TDP1): qHTS in cells in absence of CPT. DT40 Tdp1-/- hTDP1 cells, no CPT, ATP luminescence, 48 h. Potency, µM (series often up to 46.2 µM), for inactives: at the top dose activity change, negative = growth inhibition, actives largely listed as inhibitors. 15% of 420,000 active. AID 686978, 2013; note: potency is the fitted concentration of half-maximal effect; nearly all actives have a fitted effect of over 55% in size
#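 Camptothecin absent (DMSO only). Human TDP1-complemented DT40 knockout cells, 400 cells/well, 37 °C for minimum 48 hr; ATP measured via CellTiter-Glo, 30 min dark incubation, luminescence.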
# IL1B secr inh: inhibitors of inflammasome signaling (IL-1 beta secretion) | THP-1 LPS/ATP IL-1B secretion, AlphaLISA, 16 h; stronger effect = lower value | activity change, % at 57.5 µM | 4.7% of 360,000 active; in the data active = activity change below about -50%; inconclusive = mostly about -30% to -49%
#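 THP-1 cells pretreated 1 hr with compounds (up to 57.5 uM final), then stimulated with LPS (250 ng/mL final) plus ATP (1.25 mM final); secreted IL-1B measured by AlphaLISA after 16 hr, decreased signal indicating inhibition.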
# HT1080 IDH1KD tx: HT-1080 IDH1 knockdown cell toxicity (counter line); HT-1080 IDH1 knockdown viability, ATP luminescence, 48 h; Potency, µM (highest dose often 46.1 µM), for the others: at the top dose activity, negative = toxicity, usual class: cytotoxic; 2% of 360,000 active;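 note: potency is the fitted concentration of half-maximal effect; 0% = DMSO wells and -100% = cell-free medium wells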
#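 In this qHTS, HT-1080 cells depleted of IDH1 are exposed for 48 h at 37 °C to compound titrations. Toxicity is scored from CellTiter-Glo luminescence, with DMSO as full viability and medium alone as none.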
# 12-LOX inh: inhibitors of human 12S-lipoxygenase ALOX12. purified 12hLO, xylenol orange hydroperoxide absorbance. Potency, µM (doses to about 108 µM), for inactives: top-dose activity change, negative = inhibition, usual class: inhibitors. 1.1% of 580,000 active. AID 1671190; note: potency is the fitted concentration of half-maximal effect
# Target sequence (P18054 whole entry, looked up): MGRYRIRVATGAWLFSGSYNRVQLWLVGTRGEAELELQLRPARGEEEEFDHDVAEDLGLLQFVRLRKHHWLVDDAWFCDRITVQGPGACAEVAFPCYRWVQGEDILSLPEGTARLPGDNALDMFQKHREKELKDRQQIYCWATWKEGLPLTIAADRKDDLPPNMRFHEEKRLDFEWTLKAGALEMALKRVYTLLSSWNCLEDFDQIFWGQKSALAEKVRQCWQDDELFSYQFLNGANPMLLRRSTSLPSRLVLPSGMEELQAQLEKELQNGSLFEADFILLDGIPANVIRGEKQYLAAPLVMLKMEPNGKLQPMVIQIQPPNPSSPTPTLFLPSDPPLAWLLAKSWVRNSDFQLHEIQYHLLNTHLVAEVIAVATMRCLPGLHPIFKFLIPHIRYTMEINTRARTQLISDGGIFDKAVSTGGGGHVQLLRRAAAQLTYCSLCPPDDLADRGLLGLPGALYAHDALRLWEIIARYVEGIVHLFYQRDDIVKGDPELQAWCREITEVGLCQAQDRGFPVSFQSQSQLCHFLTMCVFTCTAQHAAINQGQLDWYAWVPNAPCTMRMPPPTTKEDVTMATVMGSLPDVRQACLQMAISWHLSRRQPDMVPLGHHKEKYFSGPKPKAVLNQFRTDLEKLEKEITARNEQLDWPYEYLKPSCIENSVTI
#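 Purified human 12hLO (150 nM final) in 25 mM Hepes, 0.01% Triton X-100, pH 7.0 was preincubated 15 min at room temperature with compound. Then 40 uM arachidonic acid was added, 30 min. Hydroperoxide was read by Fe-XO absorbance ratio 573/405 nm.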
# HT1080NT lethal: kills 2HG-producing HT-1080-NT fibrosarcoma cells; HT-1080-NT fibrosarcoma viability, CellTiter-Glo ATP luminescence, 48 h; Potency, µM (top dose mostly 46.1 µM), without a hit: at the top dose activity, negative = less viability, hits mostly cytotoxic; 1.6% of 360,000 active; AID 686970;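 note: NT is the 2HG producing partner of a matched IDH1 knockdown line; potency is the fitted concentration of half-maximal effect; 0% = DMSO-treated cells and -100% = media-only wells without cells; nearly all actives have a fitted effect of over 55% in size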
#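 Read-out is CellTiter-Glo luminescence after 10 minutes at room temperature, following 48 hours' compound treatment of HT-1080-NT cells (750 cells/well, RPMI, 5% FBS, 37 degrees C).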
# * marks the source's active call; other numbers are inactive results; ? = inconclusive; / = not tested or not shown; [ ] = another dose, or the depositor's remark. Unless noted, calls come from the whole dose curve; as a rule, active = well fitted curve in the direction sought with a large enough effect; inconclusive = small, poorly fitted or top-dose-only effect, or another doubt; inactive = no such curve, though single readings can be large; an effect the other way counts as inactive or inconclusive. Unless noted, % is set by controls: 0 for no effect and ±100 for the full control effect.
SMILES,DT40 TDP1 CPT,TDP1 cell noCPT,IL1B secr inh,HT1080 IDH1KD tx,12-LOX inh,HT1080NT lethal
CCOc1ccc(NC(=O)C2CCN(S(=O)(=O)c3c(C)noc3/C=C/c3c(C)cc(C)cc3C)CC2)cc1,9.2µM*,6.5µM*,/,/,-20%,/
C/C(N)=C(/C#N)C(=O)CSc1nnc(SCc2ccc(Cl)cc2)s1,13µM*,16µM*,-1,21µM*,-55%,-17%
COc1cccc2c(C)nc(Nc3nc(-c4ccccc4)cc(=O)[nH]3)nc12,/,/,/,/,0%,/
O[C@H]1CC[C@@H](Cc2cc(COc3ccccc3)on2)O[C@@H]1CNCc1cccnc1,/,/,/,/,0%[176 µM],/
O=C(NC(=O)N1CCN(c2ccc([N+](=O)[O-])cn2)CC1)c1c(Cl)cccc1Cl,9.2µM*,?,/,5%,/,1%
COc1ccc(CC(=O)Nc2ccc(S(=O)(=O)N(C)C3CCN(C)CC3)cc2)cc1,?,-11%,15,-4%,?,3%[9.24 µM]
O=S(=O)(NCc1ccccc1)c1ccc(S(=O)(=O)N(Cc2ccccn2)C2CCCC2)cc1,?,18µM*,?,-3%[9.24 µM],-13%,?
COc1cccc(OC)c1C(=O)NCCc1c[nH]c2ccccc12,/,/,/,/,38%,/
O=C(CC1SC(N2CCCC2)=NC1=O)Nc1ccc(C(=O)NCc2ccccc2F)cc1 (stereo unspecified),-2%,3%,2,2%,12%,0%
O=C1C2C3C=CC(C4CC34)C2C(=O)N1/N=C/c1ccc(-c2ccc(Cl)cc2[N+](=O)[O-])o1 (stereo unspecified),?,?,0,-3%[9.24 µM],2%,-21%
CN(C)Cc1cc(C(C)(C)c2cc(CN(C)C)c(O)c(CN(C)C)c2)cc(CN(C)C)c1O,-10%,-15%,-62*,-13%,0%,-8%
C/C(=N\NC(=O)c1csc(C)c1C)c1ccc(Cl)s1,23µM*,23µM*,-5,4%,15%,-1%
CCOc1cc(=O)n2c(c1C(=O)Nc1cc(F)ccc1C)CCCC2,/,/,/,/,28%,/
CCCN1CCN(c2ncnc3sc(C(=O)Nc4ccc(C(C)C)cc4)c(C)c23)CC1,21µM*,?,/,/,?,/
COC(=O)c1ccc2nc(C[C@@H]3C[C@@H](C(C)C)[C@H](CNC(=O)N4CCOCC4)C=C3C)[nH]c2c1,/,/,/,/,131%,/
Fc1ccc(NC(=S)NCc2ccccc2Cl)cc1,0%,-4%,-71*,1%,?,7%
CCn1c2ccccc2c2cc(NC(=O)c3ccc(Br)o3)ccc21,?,?,?,-9%,?,-12%
CCOC(=O)c1c(-c2ccc(OC)cc2)csc1NC(=O)CNC(C)(C)C,/,/,/,/,1%,/
CCCNC(=O)c1ccc(N2CCC3(CC2)CC(c2ccccc2)=NO3)c([N+](=O)[O-])c1,21µM*,?,?,6%,7%,-21%
Cc1cn([C@H]2C[C@H](O)[C@@H](COS(=O)(=O)O)O2)c(=O)[nH]c1=O,3.7µM*,1.6µM*,7,-1%,6%,1%
CC1(C(=O)Nc2cccc3ccccc23)CCN1C(=O)C1(c2ccccc2)CCCC1 (stereo unspecified),?,18µM*,18,-19%,-15%,-4%
CC(SC1CCCC1)C(=O)Nc1ccc(Cl)cc1Cl (stereo unspecified),/,/,/,/,-1%,/
